Measured values taken from PubChem BioAssay (EPA / NIEHS).
“And” between values parts separate entries of the source, which are not always exact repeats. Equal values may be shown once. Records with an inconclusive call do not appear. More than one record can exist for a structure, and the calls need not agree. The source made the active and inactive calls. The calls were made as follows: active = hit-call score of the fitted dose curve at least 0.9, where 1 is the maximum; inconclusive = response in the unintended direction; inactive = score below 0.9.

Key:
[1] = biological target: Cellular tumor antigen p53 (Homo sapiens) (UniProt P04637); test: TOX21_p53_BLA_p2_ratio: Tox21 HCT-116 p53 Agonism Beta-lactamase Assay, Ratio, Phase 2 (AID 2283592)
In short: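 HCT116 p53-bla; 4000 cells/well; 5 h pre-incubation; cpd in DMSO, 217-fold dilution; 16 h 37C/5% CO2; CCF4-AM 2 h RT; Ex 405, Em 460/530 ratio; DMSO = baseline; positive fitting direction.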

[2] = TOX21_p53_BLA_p3_viability: Viability Assessment in the Tox21 HCT-116 p53 Agonism Beta-lactamase Assay, Phase 3 (AID 2283593);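 also: cells exposed to compound for 16 h before reading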
In short: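 HCT116 cells, 4000/well, dosed 5 h after plating by pin transfer (217-fold dilution from DMSO stock) and incubated 16 h at 37C, 5% CO2. Viability read as ATP luminescence with CellTiter-Glo after 30 min at room temperature.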

[3] = biological target: Cellular tumor antigen p53 (Homo sapiens) (UniProt P04637); test: TOX21_p53_BLA_p3_ratio: Tox21 HCT-116 p53 Agonism Beta-lactamase Assay, Ratio, Phase 3 (AID 2283596)
In short: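 HCT116 p53-bla cells (4000/well) given compound in DMSO (217-fold dilution) after 5 h, incubated 16 h at 37C. CCF4-AM substrate 2 h at room temperature; 460/530 nm emission ratio, gain fitted against DMSO.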

[4] = TOX21_p53_BLA_p4_viability: Viability Assessment in the Tox21 HCT-116 p53 Agonism Beta-lactamase Assay, Phase 4 (AID 2283597);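 also: hits lower the luminescence signal meaning cytotoxicity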
In short: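 Cells plated, 5 h pre-incubation; DMSO compounds pinned (217-fold dilution); 16 h, 37C/5% CO2; CCF4-AM 2 h RT; CellTiter-Glo 30 min RT; luminescence read.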

[5] = biological target: Cellular tumor antigen p53 (Homo sapiens) (UniProt P04637); test: TOX21_p53_BLA_p5_ratio: Tox21 HCT-116 p53 Agonism Beta-lactamase Assay, Ratio, Phase 5 (AID 2283599)
In short: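 HCT-116 p53-bla cells (4000/well) plated 5 h, dosed with compound (217-fold DMSO dilution) for 16 h at 37 C; CCF4-AM substrate 2 h at room temperature. Activity is the 460/530 nm emission ratio (405 nm excitation), fitted in gain-of-signal direction versus DMSO.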

[6] = TOX21_p53_BLA_p5_viability: Viability Assessment in the Tox21 HCT-116 p53 Agonism Beta-lactamase Assay, Phase 5 (AID 2283600)
In short: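 4000 cells/well; 5 h pre-incubation; DMSO compounds pin-transferred, 217-fold dilution; 16 h, 37C/5% CO2; CCF4-AM 2 h RT; CellTiter-Glo 30 min RT; luminescence.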

[7] = biological target: Cellular tumor antigen p53 (Homo sapiens) (UniProt P04637); test: TOX21_p53_BLA_p4_ratio: Tox21 HCT-116 p53 Agonism Beta-lactamase Assay, Ratio, Phase 4 (AID 2283601)
In short: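 HCT-116 p53 beta-lactamase reporter cells (4000/well) preincubated 5 h, then compound (217-fold dilution of DMSO stock) for 16 h at 37C. CCF4-AM substrate added 2 h at room temperature; 460/530 nm emission ratio fitted upward versus DMSO.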

[8] = tested on: Thyroperoxidase (TPO), gene 54314; test: CCTE_Simmons_AUR_rTPO: CCTE's Amplex UltraRed Assay for Thyroperoxidase (TPO) Inhibition, Simmons Lab (AID 2283662);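 also: potency for loss of signal meaning inhibition of peroxidase activity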
In short: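 Cell-free peroxidase activity assay using rat thyroid gland microsomes with excess H2O2 (300 uM) and 25 uM Amplex UltraRed. Compounds tested from 5 nM to 87.5 uM; fluorescence measured after 30 min at 37C, analysed relative to DMSO baseline.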

[9] = CCTE_Simmons_CellTiterGLO_HEK293T: Viability Assessment in CCTE's Assays for Thyroperoxidase (TPO) Inhibition, Simmons Lab (AID 2283665);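 also: cells exposed to compound for 24 h before readout; actives reduce ATP signal below DMSO vehicle meaning cytotoxicity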
In short: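 HEK293T, 10 000 cells/well, DMEM + 1% FBS; 8-pt titration 5 nM–87.5 uM [final], 0.5% DMSO; 24 hr, 37C, 5% CO2; CellTiter-Glo luminescence; n=3 biological replicates.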

Measured: AC50

Cellular tumor antigen p53 (Homo sapiens), sequence (P04637 whole entry, looked up): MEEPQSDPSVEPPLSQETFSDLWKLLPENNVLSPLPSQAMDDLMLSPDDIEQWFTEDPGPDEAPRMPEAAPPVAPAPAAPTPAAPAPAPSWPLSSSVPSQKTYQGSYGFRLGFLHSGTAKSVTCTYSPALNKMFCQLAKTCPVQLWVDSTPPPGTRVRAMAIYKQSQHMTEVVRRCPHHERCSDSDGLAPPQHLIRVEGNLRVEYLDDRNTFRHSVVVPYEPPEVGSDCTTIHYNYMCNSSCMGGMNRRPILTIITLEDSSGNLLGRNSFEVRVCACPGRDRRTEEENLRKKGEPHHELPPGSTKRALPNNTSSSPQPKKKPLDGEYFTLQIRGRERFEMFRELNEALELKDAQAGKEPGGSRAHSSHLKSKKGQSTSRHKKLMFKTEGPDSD

COC(=O)C1=C(C)NC(C)=C(C(=O)OCC(C)C)C1c1ccccc1[N+](=O)[O-] (stereo unspecified)
inactive: [2] | [3] | [4] | [5] | [6]
active: [1] 18.4 µM | [3] 23 µM | [5] 20.6 µM | [7] 33.2 µM and 18.9 µM

C[C@]12CCC(=O)C=C1CC[C@@H]1[C@@H]2C(=O)C[C@@]2(C)[C@H]1CC[C@]2(O)C(=O)CO
not listed: [8] | [9]
inactive: all other assays above

CC(C)c1ccc2c(C(C)C)cc(C(C)C)c(S(=O)(=O)O)c2c1
active: [4] 89.7 µM
not listed: [8] | [9]
inactive: all other assays above

CC(C)c1ccc(C=O)cc1
inactive: [1] | [2]

O=C(Nc1ccccc1)c1ccccc1O
active: [1] 57 µM
not listed: [8] | [9]
inactive: all other assays above

COC(=O)/C=C/C(C)=C\C=C\C(C)=C\C=C\C=C(C)\C=C\C=C(C)\C=C\C(=O)O
inactive: [1] | [2] | [3] | [4] | [5]

CC(C)(Oc1ccc(C2CC2(Cl)Cl)cc1)C(=O)O (stereo unspecified)
not listed: [8] | [9]
inactive: all other assays above

O=C(O)c1ccccc1Nc1cccc(C(F)(F)F)c1
inactive: [1] | [2] | [3] | [5] | [6] | [7]
active: [1] 19.9 µM | [4] 22.7 µM and 23 µM | [5] 46.1 µM | [7] 39.5 µM

CC=C1CC2C=CC1C2 (stereo unspecified)
not listed: [8] | [9]
inactive: all other assays above

C(=CC=Nc1ccccc1)C=CNc1ccccc1
not listed: [7] | [8] | [9]
inactive: all other assays above

CC(=O)OCCC1CCCCC1
inactive: [1] | [2] | [3] | [4]

CCCCCCCCCCCCCCCC[N+](C)(C)CC
active: [1] 63.3 µM | [2] 65.4 µM and 35.3 µM | [3] 44.5 µM and 30.8 µM | [4] 73.7 µM and 30.9 µM | [5] 71.2 µM and 24.6 µM | [6] 74.8 µM and 18.2 µM | [7] 70.4 µM
inactive: [1]

O=C(Oc1ccccc1)c1ccc2ccccc2c1O
not listed: [8] | [9]
inactive: all other assays above

O=C(C=Cc1ccccc1)OCc1ccccc1
not listed: [8] | [9]
inactive: all other assays above

C=C[C@](C)(O)CC[C@@H]1[C@@]2(C)CCCC(C)(C)[C@@H]2CC[C@@]1(C)O
inactive: [7]
active: [1] 86 µM | [2] 64.6 µM | [3] 85.2 µM | [4] 15.8 µM | [5] 87.1 µM | [6] 67.5 µM

O=c1[nH]nc(-c2ccc([N+](=O)[O-])o2)o1
not listed: [8] | [9]
inactive: all other assays above

CC(C)C1=CC2=CC[C@@H]3[C@](C)(CCC[C@@]3(C)C(=O)O)[C@H]2CC1
not listed: [7] | [8] | [9]
inactive: all other assays above

Cc1oncc1C(=O)Nc1ccc(C(F)(F)F)cc1
not listed: [7] | [8] | [9]
inactive: all other assays above

C=CC(=O)NC(C)(C)CS(=O)(=O)O
not listed: [8] | [9]
inactive: all other assays above

Nc1ccc(N)c(Cl)c1
inactive: [1] | [2] | [4] | [5] | [6] | [7]
active: [1] 68.3 µM | [3] 76.2 µM | [5] 75.2 µM | [7] 72.1 µM

CCCCCCCCCCC=CC#N
not listed: [8] | [9]
inactive: all other assays above

C/C=C\C/C=C/CCCCCCCCOC(C)=O
not listed: [8] | [9]
inactive: all other assays above

Cc1cccc(N(C)C(=S)Oc2ccc3ccccc3c2)c1
not listed: [8] | [9]
inactive: all other assays above

COCC(C)N (stereo unspecified)
not listed: [8] | [9]
inactive: all other assays above

COc1cc(NC(=O)CC(C)=O)c(OC)cc1Cl
inactive: [1] | [2] | [3] | [4] | [5] | [6] | [7]
active: [4] 31 µM

[Cl][Bi]([Cl])([c]1ccccc1)([c]1ccccc1)[c]1ccccc1
active: [1] 18.4 µM | [2] 71.4 µM | [3] 76.2 µM | [4] 11.2 µM | [5] 67.7 µM | [6] 58.1 µM | [7] 14.1 µM

CC(=O)NS(=O)(=O)c1ccc(N)cc1
not listed: [8] | [9]
inactive: all other assays above

CCCCOCCOC(=O)COc1nc(Cl)c(Cl)cc1Cl
not listed: [8] | [9]
inactive: all other assays above

CC(=O)Nc1ccc2c(c1)Cc1cc(NC(C)=O)ccc1-2
inactive: [1] | [2] | [3] | [4] | [5]

Nc1ccc(N=Nc2ccccc2)c(N)n1
inactive: [1] | [2] | [4] | [5] | [6] | [7]
active: [1] 85.6 µM and 25.8 µM | [3] 87.8 µM and 85.8 µM and 43.2 µM | [5] 83.5 µM and 85.4 µM

OC1CCCCCCCCCCC1
not listed: [8] | [9]
inactive: all other assays above

O=C(Nc1ccccc1SSc1ccccc1NC(=O)c1ccccc1)c1ccccc1
active: [1] 58.3 µM and 56.6 µM | [3] 72.5 µM | [5] 60 µM and 53.4 µM | [7] 65.5 µM and 56.9 µM
inactive: [2] | [3] | [4] | [6]

CCOC(=O)N1CCC(=C2c3ccc(Cl)cc3CCc3cccnc32)CC1
active: [1] 36.5 µM and 12.9 µM | [2] 79.9 µM | [3] 43.3 µM and 22.4 µM | [5] 49.6 µM | [6] 75.4 µM
inactive: [2] | [4] | [5] | [6] | [7]

COc1c2ccoc2cc2oc(=O)ccc12
not listed: [8] | [9]
inactive: all other assays above

C=C1C2CCC(C2)C1(C)C (stereo unspecified)
not listed: [8] | [9]
inactive: all other assays above

C#CC1(O)CC[C@H]2[C@@H]3CCC4=CCCC[C@@H]4[C@H]3CC[C@@]21C (stereo partly specified)
active: [1] 87.7 µM | [2] 83.3 µM | [3] 86.1 µM | [4] 55.7 µM | [5] 86.1 µM | [6] 46.1 µM | [7] 84.8 µM
inactive: [1] | [2] | [6]

Cc1cc(=O)n(-c2ccccc2)n1C
not listed: [8] | [9]
inactive: all other assays above

Nc1ncn([C@@H]2O[C@H](CO)[C@@H](O)[C@H]2O)c(=O)n1
active: [1] 1.06 µM | [3] 13.4 µM | [4] 1.15 µM and 514 nM | [5] 3.88 µM and 6.69 µM | [7] 13.6 µM and 6.66 µM
inactive: [1] | [2] | [3] | [6]

CCCCC/C=C\C/C=C\CCCCCCCC(=O)OC
active: [1] 74.7 µM | [5] 73.3 µM | [8] 43.8 µM | [9] 58.4 µM
inactive: [1] | [2] | [3] | [4] | [5] | [6] | [7]

COc1ccc(C(Cl)=C(c2ccc(OC)cc2)c2ccc(OC)cc2)cc1
not listed: [8] | [9]
inactive: all other assays above

Cc1cc(C)c(C)c(C)c1
not listed: [6] | [8] | [9]
inactive: all other assays above

CC1(C)O[C@@H]2C[C@H]3[C@@H]4C[C@H](F)C5=CC(=O)CC[C@]5(C)[C@H]4[C@@H](O)C[C@]3(C)[C@]2(C(=O)CO)O1
not listed: [8] | [9]
inactive: all other assays above

CN1C(=O)N(C)C(O)C1O (stereo unspecified)
not listed: [8] | [9]
inactive: all other assays above

O=C(O)CC(C(=O)O)C(CC(=O)O)C(=O)O (stereo unspecified)
not listed: [8] | [9]
inactive: all other assays above

Cc1cccc(C(=O)O)c1
not listed: [6] | [8] | [9]
inactive: all other assays above

CCC(CO)CO
not listed: [6] | [8] | [9]
inactive: all other assays above

O=[N+]([O-])C1(Br)COCOC1
not listed: [6] | [8] | [9]
inactive: all other assays above

CCCCCCCC/C=C\CCCCCCCC(=O)O
not listed: [8] | [9]
inactive: all other assays above

CC(=O)[C@@]1(O)CC[C@H]2[C@@H]3C[C@H](C)C4=CC(=O)C=C[C@]4(C)[C@@]3(F)[C@@H](O)C[C@@]21C
not listed: [6] | [8] | [9]
inactive: all other assays above

CCN(CCC#N)c1ccc(N=Nc2c(Cl)cc([N+](=O)[O-])cc2Cl)cc1
active: [8] 37.9 µM | [9] 41.8 µM
inactive: all other assays above

O=C(Nc1cccc(C(F)(F)F)c1)c1cc(Br)cc(Br)c1O
inactive: [6]
active: [1] 181 nM and 1.14 µM | [2] 429 nM and 1.04 µM | [3] 306 nM and 746 nM | [4] 1.82 µM and 1.7 µM | [5] 1.07 µM and 7.71 µM | [7] 3.52 µM and 8.65 µM

CC(C)(c1cc(Br)c(OCCO)c(Br)c1)c1cc(Br)c(OCCO)c(Br)c1
active: [1] 10.8 µM | [2] 55 µM | [3] 19.9 µM | [4] 53.1 µM | [5] 40.1 µM | [6] 60.1 µM | [7] 50.1 µM
